The nature of test [1]: compounds binding Alexa647 anti-His antibody – biochemical, small-molecule microarray, 635 nm fluorescence, artefact control for SMM control protein annotation, primary screen (AID 1128).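 Further: score merges feature fluorescence with signal-to-noise for each printed compound spot.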 The note with it: higher = more signal.
For test [2], the system named is Human papillomavirus type 1a E7 protein (residues 1-88). In words: HPV1a E7 small-molecule binders, primary screen, biochemical, small-molecule microarray, residues 1-88, 635 nm (AID 1129). The note with it: small-molecule microarray binding, fluorescence 635 nm; higher = more signal.
Test [3] deals with Focal adhesion kinase 1 (Homo sapiens) (UniProt Q05397). In words: PTK2 protein binding on printed compound slides – biochemical, small-molecule microarray, 635/667 nm fluorescence, BSA, DTT, primary screen (AID 1130).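 Further: composite of spot emission at 667 nm and signal to noise over triplicate slides.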 The following applies: 635 nm fluorescence, higher = more signal.
Focal adhesion kinase 1 (Homo sapiens), sequence (Q05397 whole entry, looked up): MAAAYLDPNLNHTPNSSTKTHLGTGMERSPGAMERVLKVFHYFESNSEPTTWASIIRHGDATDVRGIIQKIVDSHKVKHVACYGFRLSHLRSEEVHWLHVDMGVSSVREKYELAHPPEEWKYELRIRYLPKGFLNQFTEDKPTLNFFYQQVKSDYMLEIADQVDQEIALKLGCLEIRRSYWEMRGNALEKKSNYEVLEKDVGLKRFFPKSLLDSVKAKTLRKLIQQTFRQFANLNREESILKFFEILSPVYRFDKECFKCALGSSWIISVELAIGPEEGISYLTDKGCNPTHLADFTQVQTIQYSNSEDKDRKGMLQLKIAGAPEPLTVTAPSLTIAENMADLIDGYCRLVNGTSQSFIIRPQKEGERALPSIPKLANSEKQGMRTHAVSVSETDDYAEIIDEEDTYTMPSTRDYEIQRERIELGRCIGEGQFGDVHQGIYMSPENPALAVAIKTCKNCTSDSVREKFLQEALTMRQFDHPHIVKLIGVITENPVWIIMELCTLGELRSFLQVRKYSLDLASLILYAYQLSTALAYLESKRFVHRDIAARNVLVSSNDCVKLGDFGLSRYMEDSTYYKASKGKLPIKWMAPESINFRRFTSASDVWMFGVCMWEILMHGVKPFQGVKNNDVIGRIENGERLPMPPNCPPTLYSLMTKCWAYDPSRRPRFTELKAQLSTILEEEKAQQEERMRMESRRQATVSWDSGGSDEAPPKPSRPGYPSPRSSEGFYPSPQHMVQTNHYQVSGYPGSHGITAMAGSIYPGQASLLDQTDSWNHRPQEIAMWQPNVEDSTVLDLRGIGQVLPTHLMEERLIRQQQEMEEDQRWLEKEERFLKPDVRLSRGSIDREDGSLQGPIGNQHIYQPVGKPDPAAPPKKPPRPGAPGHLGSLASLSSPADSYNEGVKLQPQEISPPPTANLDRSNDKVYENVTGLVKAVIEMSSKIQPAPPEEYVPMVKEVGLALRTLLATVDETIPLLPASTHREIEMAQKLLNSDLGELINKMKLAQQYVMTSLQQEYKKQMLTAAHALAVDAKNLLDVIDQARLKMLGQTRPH
In test [4] the test system is Fibrinogen (Alexa647-labelled). In words: Alexa647-fibrinogen binding to printed small molecules – biochemical, small-molecule microarray, 635/667 nm fluorescence, artefact control for SMM control-protein annotation, profiling panel (AID 1131).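 Further: z-score merges 667 nm fluorescence with per-spot signal-to-noise over triplicate slides.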 The note with it: fibrinogen-A647 binding fluorescence, higher = more signal.
Test [5] deals with Follistatin (Homo sapiens) (UniProt P19883). In words: FST protein binding to printed compounds – biochemical, small-molecule microarray, 635/667 nm fluorescence, primary screen (AID 1132). The following applies: 635 nm fluorescence, higher = more signal.
Follistatin (Homo sapiens), sequence (P19883 whole entry, looked up): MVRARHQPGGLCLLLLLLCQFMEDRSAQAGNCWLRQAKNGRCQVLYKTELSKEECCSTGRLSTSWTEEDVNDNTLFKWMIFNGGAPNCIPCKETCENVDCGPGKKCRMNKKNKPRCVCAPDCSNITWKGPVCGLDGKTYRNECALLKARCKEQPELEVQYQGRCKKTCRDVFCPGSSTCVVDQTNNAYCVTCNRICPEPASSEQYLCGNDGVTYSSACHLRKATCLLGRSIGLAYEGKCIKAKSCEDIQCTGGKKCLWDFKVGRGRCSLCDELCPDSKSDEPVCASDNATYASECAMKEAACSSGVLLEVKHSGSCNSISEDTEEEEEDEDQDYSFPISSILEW
The target of test [6] is Fibroblast growth factor 2 (Homo sapiens) (UniProt P09038). In words: basic fibroblast growth factor binding to printed compounds – biochemical, small-molecule microarray, 635/667 nm fluorescence, primary screen (AID 1133). The note with it: FGF2, fluorescence 635/667, higher = more signal.
Fibroblast growth factor 2 (Homo sapiens), sequence (P09038 whole entry, looked up): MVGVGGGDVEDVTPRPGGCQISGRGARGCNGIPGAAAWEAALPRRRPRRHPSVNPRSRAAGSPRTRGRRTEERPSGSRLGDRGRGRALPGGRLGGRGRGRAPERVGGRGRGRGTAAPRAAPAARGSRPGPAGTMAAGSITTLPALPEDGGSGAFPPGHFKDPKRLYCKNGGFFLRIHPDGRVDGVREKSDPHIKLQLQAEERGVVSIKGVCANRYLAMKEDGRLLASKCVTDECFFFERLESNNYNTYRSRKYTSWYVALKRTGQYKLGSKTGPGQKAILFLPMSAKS
Test [7] is described as follows: JC-1 mitochondrial potential readout, lung cancer cells – cell-based, A549, JC-1 fluorescence, basal, 24 h, 100 nL, profiling panel (AID 1138).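 Further: A549 lung adenocarcinoma cells under basal conditions with no added stimulus; test concentration not given here.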 The note with it: higher = more signal.
For a further test, the system named is Lefty1. In words: Lefty1 protein binding to printed compounds – biochemical, small-molecule microarray, 635/667 nm fluorescence, primary screen (AID 1139). The following applies: fluorescence 635/667, higher = more signal.
Test [8] concerns wheat germ agglutinin (Triticum aestivum), Alexa647-labelled. In words: Alexa647-WGA lectin binding to printed small molecules – biochemical, small-molecule microarray, 635/667 nm fluorescence, artefact control for SMM control-protein annotation, profiling panel (AID 1140).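 Further: score merges 667 nm feature emission with signal to noise over triplicate slides.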 The following applies: WGA-A647 binding, 635 nm fluorescence, higher = more signal.
For test [9], the target named is Luciferin 4-monooxygenase (Photinus pyralis) (UniProt P08659). In words: inhibition of purified Photinus pyralis luciferase – biochemical, luminescence, purified enzyme, 2006 set, primary screen (AID 1141).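 Further: cell-free assay with purified firefly luciferase at 100 ng per well in PBS; test concentration not given here.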 The following applies: purified firefly luciferase, SteadyGlo luminescence, 30 min; higher = more signal, called active from +8 up or from −8 down.
Luciferin 4-monooxygenase (Photinus pyralis), sequence (P08659 whole entry, looked up): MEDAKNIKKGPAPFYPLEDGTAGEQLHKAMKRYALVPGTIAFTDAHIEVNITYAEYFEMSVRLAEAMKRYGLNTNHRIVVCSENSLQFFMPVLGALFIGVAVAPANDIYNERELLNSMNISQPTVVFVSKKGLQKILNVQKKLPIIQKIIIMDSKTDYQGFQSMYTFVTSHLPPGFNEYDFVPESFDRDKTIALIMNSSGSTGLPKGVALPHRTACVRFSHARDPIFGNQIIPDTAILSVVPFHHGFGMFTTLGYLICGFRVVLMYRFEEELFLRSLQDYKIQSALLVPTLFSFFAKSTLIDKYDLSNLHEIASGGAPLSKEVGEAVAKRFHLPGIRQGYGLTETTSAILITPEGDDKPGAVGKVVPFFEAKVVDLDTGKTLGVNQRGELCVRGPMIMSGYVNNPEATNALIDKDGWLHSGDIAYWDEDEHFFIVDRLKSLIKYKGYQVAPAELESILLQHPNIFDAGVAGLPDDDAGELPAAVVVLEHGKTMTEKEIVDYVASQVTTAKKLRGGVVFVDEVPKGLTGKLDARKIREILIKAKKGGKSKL
For test [10], the system named is Wnt5a (protein binding on small-molecule microarray). In words: small molecules binding Wnt5a protein – biophysical, small-molecule microarray, 635/667 nm fluorescence, primary screen (AID 1142).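 Further: fluorescence read at 667 nm with signal to noise per printed feature.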 The following applies: 635 nm fluorescence, higher = more signal.
Test [11] can be described thus: ATP-based viability of Huh7 replicon cells – cell-based, CellTiter-Glo luminescence, basal, 48 h, cytotoxicity control for HCV replication inhibitor project, primary screen (AID 1143).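 Further: Huh7 hepatoma cells carrying a hepatitis C replication reporter with no stimulus; test concentration not given here.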 The following applies: higher = more signal, called active from +8 up or from −8 down. (In general: Replicon systems follow genome replication, usually without infectious particles.)
Test [12] can be described thus: Pseudomonas biofilm growth suppression – PAO1 strain, BacTiter-Glo luminescence, LB-PBS, primary screen (AID 1144). The following applies: P. aeruginosa PAO1 biofilm, 12 h, higher = more signal.
Test [13] can be described thus: basal CRE-LacZ reporter activity in PC12 – cell-based, unstimulated, primary screen (AID 1145). The following applies: no forskolin, luminescence, 4.5 h, higher = more signal, called active from +8 up or from −8 down.
The nature of test [14]: forskolin-driven CRE-LacZ activity in PC12 – cell-based, CRE-LacZ reporter, forskolin-stimulated, primary screen (AID 1146).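 Further: PC12 cells with 6xCRE LacZ reporter stimulated by forskolin 10 µM; beta-galactosidase reporter signal reflecting CREB driven transcription.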 The note with it: luminescence, 4.5 h, higher = more signal, called active from +8 up or from −8 down.
In test [15] the target is Streptavidin (Streptomyces avidinii) (UniProt P22629). In words: compounds binding control protein streptavidin – biophysical, small-molecule microarray, 635/667 nm fluorescence, artefact control for SMM compound annotation, primary screen (AID 1147).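 Further: signal reflects streptavidin binding to arrayed compounds as a control protein.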 The note with it: higher = more signal.
Streptavidin (Streptomyces avidinii), sequence (P22629 whole entry, looked up): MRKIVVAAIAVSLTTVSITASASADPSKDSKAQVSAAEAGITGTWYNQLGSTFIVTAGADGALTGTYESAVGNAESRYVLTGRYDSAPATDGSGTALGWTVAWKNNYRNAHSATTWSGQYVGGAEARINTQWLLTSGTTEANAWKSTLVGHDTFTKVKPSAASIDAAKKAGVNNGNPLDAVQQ
Test [16] is described as follows: probe aInhba binding on compound microarray – biochemical, small-molecule microarray, 635/667 nm fluorescence, primary screen (AID 1148).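 Further: score merges 667nm spot fluorescence with signal-to-noise for antibody binding to printed compounds.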 The following applies: higher = more signal.
Test [17] deals with Torsin-1A (Homo sapiens) (UniProt O14656). In words: TOR1A wild-type binding on microarray – cell lysate, small-molecule microarray, lysate, 635/667 nm, primary screen (AID 1149). The following applies: COS7 hTOR1A-WT lysate, 635 nm fluorescence, higher = more signal.
Torsin-1A (Homo sapiens), sequence (O14656 whole entry, looked up): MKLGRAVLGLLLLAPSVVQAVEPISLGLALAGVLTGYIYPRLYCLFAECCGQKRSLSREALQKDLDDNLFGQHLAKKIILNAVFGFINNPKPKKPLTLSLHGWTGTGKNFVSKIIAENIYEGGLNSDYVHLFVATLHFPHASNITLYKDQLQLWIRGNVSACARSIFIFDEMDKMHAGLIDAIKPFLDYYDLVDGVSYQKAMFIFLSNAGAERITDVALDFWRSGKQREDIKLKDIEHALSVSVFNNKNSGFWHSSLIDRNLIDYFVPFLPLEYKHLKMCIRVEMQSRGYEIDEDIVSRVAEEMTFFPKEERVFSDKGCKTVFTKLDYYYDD
The target is the same in test [18]. In words: torsin A mutant lysate binding on microarrays – cell lysate, small-molecule microarray, COS7 lysate, 635/667 nm fluorescence, primary screen (AID 1150).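 Further: score pools 667 nm emission and signal to noise measuring lysate protein binding.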 The note with it: COS7 hTOR1A mutant lysate, 635 nm fluorescence, higher = more signal.
Test [19] has as its system Sonic hedgehog protein (Shh). In words: Sonic hedgehog microarray binding compounds – biochemical, small-molecule microarray, 635/667 nm fluorescence, primary screen (AID 1151).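 Further: Shh protein binding to compounds spotted on small-molecule microarray slides; score combines spot fluorescence intensity with signal-to-noise across triplicate slides.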 The note with it: 635 nm fluorescence, higher = more signal.

Where “and” joins values, the source holds several entries; their conditions need not be identical. Identical values can stand only once. Calls of active or inactive are those of the source. Unless noted, how the calls were made is not given here.

The record followed here is PubChem BioAssay.

In the case of `C=C[C@@H](OC)[C@H](O)c1ccc(O)c(F)c1`, the composite z-score in test [1] is -0.709 and -0.462; in test [2], -0.912 and -1.26; in test [3], -0.746 and -0.838; in test [4], -1.11 and -0.58; in test [5], -1.18 and -0.404; in [6], -1.39 and 0.0341. The composite z-score in the test with Lefty1 was -1.7 and -0.947; in test [8], -0.303 and -0.223; in [10] it was -0.843 and -0.24; in [15] it was -1.35 and -1.17; in [16], -0.314 and -0.154; with Torsin-1A (Homo sapiens) [17] it was -1.65 and -0.846. Besides, the composite z-score is -2.28 and -0.978 with Torsin-1A (Homo sapiens) [18]; -0.644 and 0.0436 in [19]. Further, the z-score is -0.329 and 0.662 in test [7]; -0.981 (inactive) and -1.3 (inactive) in [9]; 0.558 (inactive) and -0.495 (inactive) in test [11]; -0.776 (inactive) and 0.181 (inactive) in test [12]; 0.572 (inactive) and 0.427 (inactive) in test [13]; -0.881 (inactive) and -0.122 (inactive) in test [14].

As to `COC(=O)C1=C(C)N(Cc2ccccc2)C2=C3C(=O)CCC[C@@H]3[C@@](O)(C(=O)OC)C(=O)N2[C@@H]1c1ccccc1`, the composite z-score is 0.043 and -0.496 in test [1]; 0.501 and 0.0093 in test [2]; -0.12 and 0.177 in test [3]; 0.335 and -1.14 in test [4]; 0.584 and 0.158 in test [5]; 0.997 and 0.581 in [6]. The composite z-score with Lefty1 is 0.573 and 0.217; in test [8], 0.121 and -1.1; in test [10], -0.0849 and 0.288; in test [15] it was 0.14 and -0.503; in [16], 0.155 and -0.0762; with Torsin-1A (Homo sapiens) [17], 0.555 and -0.0343. Further, the composite z-score with Torsin-1A (Homo sapiens) [18] is 0.844 and 0.0578; in [19], 0.544 and 0.586. For the same compound, the z-score is 1.22 and 0.728 in [7]; -1.29 (inactive) and -1.47 (inactive) in [9]; -0.5 (inactive) and -1.53 (inactive) in [11]; 0.311 (inactive) in [12]; 1.65 (inactive) and 1.38 (inactive) in test [13]; 0.703 (inactive) and -1.7 (inactive) in test [14].

Turning to `C=CCN(C(=O)C(c1cccs1)N(C(=O)/C=C\C(=O)O)C(C)(C)CO)c1ccc(OC)cc1` (stereo not given), the composite z-score in test [1] is -1.01 and -0.0442; in test [2] it was -0.392 and -0.41; in test [3], -0.675 and 1.18; in [4], -0.809 and -1.04; in [5], -1.7 and -1.17; in test [6] it was -0.855 and -0.862. In addition, the composite z-score with Lefty1 is -1.22 and -0.566; in test [8], -0.747 and -0.0298; in test [10] it was -0.0325 and -0.446; in [15] it was -1.19 and -0.56; in test [16], -0.061 and -0.0371; in the test with Torsin-1A (Homo sapiens) [17] it was -1.58 and -0.301. Moreover, the composite z-score with Torsin-1A (Homo sapiens) [18] was -0.269 and 1.24; in test [19] it was -0.763 and -0.121. The z-score in test [7] is 1.11 and 1.74; in test [9], -2.86 (inactive) and -5.74 (inactive); in [11] it was -1.8 (inactive) and -0.679 (inactive); in test [12] it was -1.09 (inactive); in test [13], -0.488 (inactive) and -0.619 (inactive); in test [14] it was -1.07 (inactive) and 0.149 (inactive).

In the case of `C[N+](C)(C)CCCCCCNC(=O)[C@H]1C[C@H]2C(=O)N[C@@H](CCCC[N+](C)(C)C)C(=O)N2[C@H]1c1ccc(O)cc1`, the composite z-score was -0.389 and 0.368 in test [1]; -0.558 and -0.643 in [2]; -0.391 and -0.0304 in test [3]; -0.112 and -0.705 in test [4]; 1.13 and 1.16 in test [5]; 1.52 and 0.18 in test [6]. Moreover, the composite z-score in the test on Lefty1 was 1.56 and 0.452; in [8], 0.618 and -0.277; in test [10] it was 0.0916 and 0.169; in test [15], -0.52 and -0.486; in test [16], -0.131 and -0.0313; in the test with Torsin-1A (Homo sapiens) [17] it was -0.0883 and -0.172. Besides, the composite z-score with Torsin-1A (Homo sapiens) [18] is 0.0293 and -0.103; in test [19], 1.14 and 1.93. The z-score in [7] was -1.08 and -0.207; in test [9], 1.03 (inactive) and 0.485 (inactive); in test [11], -2.26 (inactive) and 0.0462 (inactive); in test [12], -0.978 (inactive) and -0.491 (inactive); in [13], -1.22 (inactive) and 0.423 (inactive); in [14], 0.188 (inactive) and -0.798 (inactive).
